Several values for one entry are separate records, joined by “and”; a condition that tells them apart may be missing. Identical values can stand only once. Hit rate of the full screen: of about 340,000 compounds, about 1,000 (0.29%) were called active. Rule as the data show it: inconclusive = inhibition above about 29% without an active follow-up result; inactive = below that. Only a sample is shown. Potency and affinity values are given separately.
Target: Genome polyprotein (Dengue virus type 2 (strain 16681-PDK53)) (UniProt P29991)
Experiment: flavivirus cap methylation enzyme inhibition – biochemical, confirmation dose response, primary screen (AID 588689)
Details: Dengue-2 NS5 methyltransferase capping enzyme assay, at 25 µM, stronger effect = higher value
[1] = measured here: pilot screen replicate inhibition

| SMILES | inhibition | inhibition [1] [%] |
| --- | --- | --- |
| COc1ccc(OCC(O)CN2CCOCC2)cc1 (stereo not drawn) | 7.33% (inactive) |  |
| Cc1ccc[n+](-c2[nH]c(=O)sc2/C=N/N=C(\[O-])c2cccnc2)c1 | 7.25% (inactive) |  |
| Cc1ccc(NS(=O)(=O)c2ccc(NS(=O)(=O)c3cccs3)cc2)cc1 | -2.07% (inactive) |  |
| Cc1ccc(NS(=O)(=O)c2cccs2)nc1 | -0.32% (inactive) |  |
| O=C(C[n+]1ccn(CCCNP2(=O)C=C(c3ccccc3)OC(c3ccccc3)=C2)c1)c1cccs1 | 6.89% (inactive) |  |
| Cc1cccc(COCC(Cc2ccccc2)N2CCN(C(=O)c3cccc(C)c3)CCC2=O)c1 (stereo not drawn) | -1.6% (inactive) |  |
| COc1ccc(-c2noc(CCC(=O)N3CCN(c4ccccc4C)CC3)n2)cc1 | -3.97% (inactive) | -0.01 |
| COc1cccc2c1-c1c(O)cccc1C2=O | 9.88% (inactive) | 6.38 |
| O=C(O)c1cc(O)c2c(c1)C(=O)c1cccc(O)c1C2=O | 5.97% (inactive) |  |
| Nc1ncn(C(=S)Nc2ccccc2)n1 | 5.4% (inactive) |  |
| COc1cccc(-c2nnc(Nc3nc4c(F)cccc4s3)o2)c1 | 3.39% (inactive) |  |
| COc1cc(OC)cc(-c2nnc(Nc3nc4c(F)cccc4s3)o2)c1 | 0% (inactive) |  |
| Cc1nc2cc(N3CCOCC3)c(NC(=O)C3CC3)cc2c(=O)n1Cc1ccccc1 | 0% (inactive) |  |
| O=S1(=O)N=C(SCCO)c2ccccc21 | 1.39% (inactive) |  |
| O=C(CSC1=NS(=O)(=O)c2ccccc21)Nc1ccccc1 | 25.7% (inactive) |  |
| COc1cccc(CNS(=O)(=O)c2cc3c4c(c2)CCN4C(=O)CC3)c1 | -2.16% (inactive) |  |
| CNC(=S)Nc1cc(C)ccc1OC(F)F | -3.09% (inactive) |  |
| CCOC(=O)c1c(NC(=O)C2C3CCC(O3)C2C(=O)O)sc(C)c1-c1ccc(C)cc1 (stereo not drawn) | 16.7% (inactive) |  |
| CCOC(=O)c1c(NC(=O)C2C3CCC(O3)C2C(=O)O)sc2c1CCCC2 (stereo not drawn) | -0.74% (inactive) |  |
| CCOC(=O)c1c(-c2cccc3ccccc23)csc1NC(=O)C1C2CCC(O2)C1C(=O)O (stereo not drawn) | 2.56% (inactive) |  |
| COC(=O)c1c(-c2ccc(C(C)(C)C)cc2)csc1NC(=O)C1C2CCC(O2)C1C(=O)O (stereo not drawn) | 10.8% (inactive) |  |
| O=C(Nc1nc2n(n1)C(c1ccc(F)cc1)CC(c1ccccc1)N2)c1ccco1 (stereo not drawn) | -3.83% (inactive) |  |
| Cc1ccc2c(ccc[n+]2CC(=O)c2ccccc2)c1 | -3.89% (inactive) |  |
| O=C(C1CCN(S(=O)(=O)c2ccccc2)CC1)N1CCN(c2ccccc2F)CC1 | -3.69% (inactive) |  |

| SMILES | inhibition | inhibition [1] [%] |
| --- | --- | --- |
| COc1cc(OC)c(N2CC(C(=O)NCCC3=CCCCC3)CC2=O)cc1Cl (stereo not drawn) | -2.95% (inactive) |  |
| O=C(O)c1cc(N=Nc2c(O)ccc3ccccc23)cc(C(=O)O)c1 | 20.4% (inactive) |  |
| O=C(O)c1cc2ccccc2c(N=Nc2cccnc2)c1O | 0.81% (inactive) |  |
| CN(Cc1ccccc1)S(=O)(=O)c1ccc(Cl)c(C(=O)N2CCC(C(N)=O)CC2)c1 | 4.28% (inactive) |  |
| Cc1cccc(Cc2nnc(CCC(=O)N(C)CCc3ccccc3)o2)c1 | 10.8% (inactive) |  |
| CN(C)C(=O)Cn1cc(S(=O)(=O)Cc2ccccc2)c2ccccc21 | -2.66% (inactive) |  |
| CCCCNC(=O)c1sc(=S)n2c1[nH]c(=O)c1ccccc12 | 10.2% (inactive) |  |
| O=C(NCc1ccco1)c1sc(=S)n2c1[nH]c(=O)c1ccccc12 | 0% (inactive) |  |
| Nc1ccc(C(=O)Nc2ccc3c(O)cc(S(=O)(=O)O)cc3c2)cc1 | 4.28% (inactive) |  |
| CN(C)c1ccc2cc(S(=O)(=O)O)cc(O)c2c1 | 81.6% (inactive) |  |
| O=S(=O)(O)c1cccc(N=Nc2c(O)ccc3ccccc23)c1 | 1.57% (inactive) |  |
| Cc1ccc(S(=O)(=O)c2cc(Nc3ccccc3)ccc2O)cc1 | 8.82% (inactive) |  |
| O=S(=O)(O)c1cc(O)c2ccc(Nc3ccccc3)cc2c1 | 8.94% (inactive) |  |
| CC(=O)Nc1ccc2c(O)cc(S(=O)(=O)O)cc2c1 | -7.72% (inactive) |  |
| Nc1cc(S(=O)(=O)O)cc2ccc(S(=O)(=O)O)cc12 | 7.17% (inactive) |  |
| Nc1ccc(Nc2ccccc2)c(S(=O)(=O)O)c1 | 54.5% (inactive) |  |
| CN(C)/C=C1\NC(=S)N(c2ccc(Cl)cc2)C1=O | -20.4% (inactive) |  |
| Cc1ccc(S(=O)(=O)N2CCN(Cc3csc(C)n3)CC2)cc1 | 2.27% (inactive) |  |
| CC(C)CN(C(=O)COC(=O)CSc1ccc(Br)cc1)C1CCS(=O)(=O)C1 (stereo not drawn) | -3.62% (inactive) |  |
| COc1cc(C=O)ccc1OCCOCCOc1ccc(Cl)cc1Cl | -6.82% (inactive) |  |
| Nc1cccc2c(O)cccc12 | 6.13% (inactive) |  |
| Nc1cccc2cc(S(=O)(=O)O)ccc12 | 13.9% (inactive) |  |
| O=C1c2ccccc2-c2nccnc21 | 1.62% (inactive) |  |
| O=C1c2ccccc2-c2n[nH]c(=O)c3ccc(N4CCCCC4)c1c23 | -9.35% (inactive) |  |

| SMILES | inhibition | inhibition [1] [%] |
| --- | --- | --- |
| C=CCNC(=S)N/N=C/c1ccccc1OCCOc1ccccc1 | 2.29% (inactive) |  |
| CCN(CC)C(=O)CCSc1nnc(-c2ccncc2)o1 | -3.83% (inactive) |  |
| Cc1ccc(OCC(=O)N[C@@H](C)c2nnc3ccccn23)cc1C | -6.18% (inactive) |  |
| O=C(COC(=O)c1cccc(F)c1)Nc1cccc(S(=O)(=O)N2CCOCC2)c1 | -5.49% (inactive) |  |
| COc1ccc(NC(=O)C2CCC(CNc3c(N4CCC(C)CC4)c(=O)c3=O)CC2)cc1OC (stereo not drawn) | -6.26% (inactive) and 8.76% (inactive) |  |
| COc1ccc(C(=O)NNc2ccccc2)cc1 | 4.46% (inactive) |  |
| O=C(NNc1ccccc1)c1ccccc1 | -0.81% (inactive) |  |
| Cn1c(=O)[nH]c(=O)c2c1nc(N1CCOCC1)n2CCN1CCOCC1 | 1.62% (inactive) |  |
| O=C(Nc1scc(-c2cccs2)c1C(=O)O)c1cccs1 | 22.9% (inactive) |  |
| COc1cc(C(=O)Nc2scc(-c3ccccc3)c2C(=O)O)cc(OC)c1OC | 14.7% (inactive) |  |
| COc1ccc(-c2csc(NC(=O)c3cccs3)c2C(=O)O)cc1OC | -3.65% (inactive) |  |
| COc1cc(C(=O)Nc2scc(-c3ccc(C)cc3)c2C(=O)O)cc(OC)c1OC | 3.47% (inactive) |  |
| Cc1ccccc1C(=O)Nc1scc(-c2ccc(Br)cc2)c1C(=O)O | 22.5% (inactive) |  |
| COc1ccc(-c2csc(NC(=O)c3ccccc3F)c2C(=O)O)cc1 | 11.1% (inactive) |  |
| Cc1ccc(Cn2ccc(NC(=O)c3cc(-c4ccc(Cl)cc4)on3)n2)cc1 | -1.39% (inactive) |  |
| Oc1ccccc1C1OCC2(CO1)COC(c1ccccc1O)OC2 (stereo not drawn) | 1.95% (inactive) |  |
| COc1cccc(-c2c(-c3cc(OC)cc(OC)c3)n(C)c3ccc(-c4ccc(OC)nc4)cc23)c1 | 2.45% (inactive) |  |
| COC(=O)[C@@H](NC(=O)/C=C/c1ccc(OC)cc1)C(C)C | -9.35% (inactive) |  |
| COc1ccc(NC(=O)N(C)C[C@@H]2OCc3cn(nn3)CCCC(=O)N([C@H](C)CO)C[C@H]2C)cc1 | -1.7% (inactive) |  |
| COc1ccccc1CNC(=O)CN(CCc1ccccc1)S(C)(=O)=O | -7.36% (inactive) |  |
| COc1ccc(NS(=O)(=O)c2cc(NC(=O)c3sccc3C)ccc2N2CCOCC2)cc1 | 0.57% (inactive) |  |
| CC(=O)c1ccc(N2CCN(S(=O)(=O)c3c(C(=O)N4CCCCC4)c(C)n(C)c3C)CC2)cc1 | -2.71% (inactive) |  |
| Fc1cccc(Cl)c1CN1CCN(c2nc3ccccc3s2)CC1 | -4.55% (inactive) |  |
| COc1ccc(O)c(/C=N/c2nc3ccccc3n2C)c1 | 3.47% (inactive) |  |

| SMILES | inhibition | inhibition [1] [%] |
| --- | --- | --- |
| CCn1c(/C=N/c2nc3ccccc3n2C)nc2ccccc21 | -0.7% (inactive) |  |
| Cc1csc2c(=O)n3c(nc12)CCCCC3 | -3.21% (inactive) |  |
| Cc1ccc(Sc2ccc(/C=C3/C(=O)NN(c4ccccc4)C3=O)o2)cc1 | -2.65% (inactive) |  |
| CCN1C(=O)N/C(=C/c2ccc(Sc3ccc(C)cc3)o2)C1=O | -2.74% (inactive) |  |
| O=C(COC(=O)/C=C/c1ccco1)NC1CCCCC1 | -4.04% (inactive) |  |
| CC(=O)Nc1ccc(C(=O)CSc2nnc(-c3ccccc3F)n2CCc2ccccc2)cc1 | -4.64% (inactive) |  |
| C[C@@H](C[C@@H](O)[C@H](O)C(C)(C)O)[C@@H]1CC[C@]2(C)C3=CC[C@H]4C(C)(C)C(=O)CC[C@]4(C)[C@H]3CC[C@@]12C | -3.21% (inactive) |  |
| O=C(COC(=O)c1cc(Br)ccc1O)NNC(=O)c1cccs1 | 0% (inactive) |  |
| CNc1ncnc(Sc2nc(N)nc3nc[nH]c23)c1[N+](=O)[O-] | -30.9% (inactive) |  |
| Nc1nc(SCc2ccccc2)c2[nH]cnc2n1 | -9.52% (inactive) |  |
| CC(C)C(NS(=O)(=O)c1cccc(C(F)(F)F)c1)C(=O)N1CCc2ccccc2C1 (stereo not drawn) | -4.98% (inactive) |  |
| CCn1c(SCC(=O)NNC(=O)c2ccc(C)cc2)nnc1C(C)C | 7.12% (inactive) |  |
| Nc1ccc(N2CCCCC2)cc1N1CCCCC1 | 25.7% (inactive) |  |
| Nc1ccc(N2CCOCC2)c2nonc12 | 45.2% (inactive) |  |
| O=C1C2CCCN2C(=S)N1c1ccccc1 (stereo not drawn) | -3.27% (inactive) |  |
| COc1ccccc1-c1cc(N)n[nH]1 | 2.4% (inactive) |  |
| Cc1cc(C)cc(N=Cc2ccc([N+](=O)[O-])s2)c1 | 4.37% (inactive) |  |
| COc1ccc(N2C(=O)NC(=O)C2=O)cc1 | -2.2% (inactive) |  |
| Cc1ccc(/C=C2\C(=O)NC(=O)N2C)o1 | 23.3% (inactive) |  |
| COc1ccc(NC(C)C(=O)N/N=C/c2ccc([N+](=O)[O-])s2)cc1 (stereo not drawn) | -5.18% (inactive) |  |
| CC1CC(C)CN(C(=O)/C=C/c2ccc([N+](=O)[O-])s2)C1 (stereo not drawn) | -5.44% (inactive) |  |
| CC1=CN2C(=N)/C(=C/c3ccc([N+](=O)[O-])o3)C(=O)N=C2S1 | -58.2% (inactive) |  |
| COc1cccc(N2C(=O)/C(=C\c3cccs3)NC2=S)c1 | -5.28% (inactive) |  |
| COc1cccc(NCc2ccc([N+](=O)[O-])s2)c1 | -8.01% (inactive) |  |
